Experiment in all cases: glycan array binding signal (z-score within array); higher = stronger binding
What all share (details): glycan notation: IUPAC condensed, linker removed

The target in experiment [1] is Fuc(a1-2)Gal(b1-4)GlcNAc(b1-3)Gal(b1-4)GlcNAc. The procedure, abridged:
(§1)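 The Consortium for Functional Glycomics database supplied 3228 glycan arrays, of which those lacking an available protein sequence were dropped. The binding signal, a within-array Z-score, was averaged across arrays of the same protein sequence and across linkers. Negative scores can be read as non-binding.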

Experiment [2] has as its target Fuc(a1-3)[Gal3S(b1-4)]GlcNAc6S. The procedure, abridged:
as §1

Experiment [3] has as its target Fuc(a1-3)[Neu5Ac(a2-3)]Gal(b1-4)GlcNAc(b1-3)GalNAc. The procedure, abridged: as §1
Experiment [4] concerns the target Gal(b1-3)GalNAc(b1-4)[Neu5Ac(a2-3)]Gal(b1-4)Glc. The procedure, abridged: as §1
Experiment [5] addresses Gal(b1-3)[Fuc(a1-4)]GlcNAc(b1-3)Gal(b1-4)[Fuc(a1-3)]GlcNAc. The procedure, abridged: as §1
The target in the next experiment is Gal(b1-4)Glc6S. The procedure, abridged:
as §1

The target in experiment [6] is Gal(b1-4)GlcNAc(b1-2)Man(a1-6)Man(b1-4)GlcNAc(b1-4)GlcNAc. The procedure, abridged: as §1
Experiment [7] has as its target Gal(b1-4)GlcNAc(b1-2)Man(a1-6)[Man(a1-3)]Man(b1-4)GlcNAc(b1-4)GlcNAc. The procedure, abridged: as §1
Experiment [8] deals with Gal(b1-4)GlcNAc(b1-6)[Gal(b1-3)]GalNAc. The procedure, abridged:
as §1

In experiment [9] the target is Gal3S(b1-3)[Fuc(a1-4)]GlcNAc. The procedure, abridged: as §1
The target in another experiment is GalNAc(b1-3)Gal. The procedure, abridged:
as §1

Experiment [10] deals with GalNAc(b1-3)Gal(a1-4)Gal(b1-4)GlcNAc. The procedure, abridged: as §1
Experiment [11] deals with GlcNAc(a1-4)Gal(b1-4)GlcNAc(b1-3)Gal(b1-4)[Fuc(a1-3)]GlcNAc(b1-3)Gal(b1-4)[Fuc(a1-3)]GlcNAc. The procedure, abridged:
as §1

The target of experiment [12] is GlcNAc(b1-2)Man(a1-3)[GlcNAc(b1-2)Man(a1-6)]Man(b1-4)GlcNAc(b1-4)GlcNAc. The procedure, abridged: as §1
The next experiment addresses GlcNAc(b1-3)Gal(b1-4)Glc. The procedure, abridged:
as §1

The next experiment concerns the target Kdn(a2-3)Gal(b1-4)GlcNAc. The procedure, abridged: as §1
Experiment [13] addresses Man(a1-2)Man(a1-2)Man(a1-3)Man. The procedure, abridged: as §1
In a further experiment the target is Man(a1-3)[Man(a1-6)]Man. The procedure, abridged: as §1
In experiment [14] the target is Neu5Ac(a2-3)Gal(b1-3)GalNAc(b1-3)Gal(a1-4)Gal(b1-4)Glc. The procedure, abridged: as §1
For experiment [15], the target named is Neu5Ac(a2-3)Gal(b1-3)[Neu5Ac(a2-3)Gal(b1-4)]GlcNAc. The procedure, abridged:
as §1

The target in a further experiment is Neu5Ac(a2-6)Gal(b1-4)Glc. The procedure, abridged:
as §1

In experiment [16] the target is Neu5Ac(a2-8)Neu5Ac(a2-3)[GalNAc(b1-4)]Gal(b1-4)Glc. The procedure, abridged: as §1
The target in experiment [17] is Neu5Ac9Ac(a2-3)Gal(b1-3)GlcNAc. The procedure, abridged: as §1
For experiment [18], the target named is Neu5Ac9Ac(a2-6)Gal(b1-4)GlcNAc. The procedure, abridged: as §1
For experiment [19], the target named is Neu5Gc(a2-3)Gal(b1-4)[Fuc(a1-3)]GlcNAc. The procedure, abridged: as §1
The target in experiment [20] is Kdn(a2-3)Gal(b1-4)[Fuc(a1-3)]GlcNAc. The procedure, abridged: as §1
The target in another experiment is Kdn(a2-6)Gal(b1-4)GlcNAc. The procedure, abridged: as §1
For another experiment, the target named is Man(b1-4)GlcNAc. The procedure, abridged: as §1
The target of another experiment is Neu5Ac(a2-3)Gal. The procedure, abridged: as §1
The target in experiment [21] is Neu5Ac(a2-3)Gal(b1-4)GlcNAc(b1-2)Man(a1-3)[GlcNAc(b1-4)][Neu5Ac(a2-3)Gal(b1-4)GlcNAc(b1-2)Man(a1-6)]Man(b1-4)GlcNAc(b1-4)GlcNAc. The procedure, abridged: as §1
The target of experiment [22] is Neu5Ac(a2-3)Gal(b1-4)GlcNAc(b1-3)Gal(b1-4)GlcNAc(b1-6)[Gal(b1-3)]GalNAc. The procedure, abridged: as §1
The target of experiment [23] is Neu5Ac(a2-3)Gal(b1-4)GlcNAc(b1-3)GalNAc. The procedure, abridged:
as §1

The target in experiment [24] is Neu5Ac(a2-3)Gal(b1-4)[Fuc(a1-3)]GlcNAc(b1-3)Gal. The procedure, abridged: as §1
The next experiment deals with Neu5Ac(a2-3)GalNAc. The procedure, abridged:
as §1

Experiment [25] addresses Neu5Ac(a2-6)Gal(b1-4)GlcNAc(b1-2)Man(a1-3)[Neu5Ac(a2-3)Gal(b1-4)GlcNAc(b1-2)Man(a1-6)]Man(b1-4)GlcNAc(b1-4)GlcNAc. The procedure, abridged:
as §1

The next experiment has as its target Neu5Ac(a2-6)GalNAc. The procedure, abridged: as §1
In experiment [26] the target is Neu5Ac(a2-8)Neu5Ac(a2-3)Gal(b1-3)GalNAc(b1-4)[Neu5Ac(a2-3)]Gal(b1-4)Glc. The procedure, abridged:
as §1

Experiment [27] deals with Neu5Ac(a2-8)Neu5Ac(a2-8)Neu5Ac(a2-8)Neu5Ac(a2-3)[GalNAc(b1-4)]Gal(b1-4)Glc. The procedure, abridged: as §1
In experiment [28] the target is Neu5Gc(a2-3)Gal(b1-4)GlcNAc. The procedure, abridged:
as §1

Only a selection was taken, and the strongest signals are over-represented in it overall.

B1: Flo11 (Saccharomyces cerevisiae), Q1H8S8 (protein)
chain: MGSSHHHHHHSSGLVPRGSHMFPTALVPRGSSEGTSCNSIVNGCPNLDFNWHMDQQNIMQYTLDVTSVSWVQDNTYQITIHVKGKENIDLKYLWSLKIIGVTGPKGTVQLYGYNENTYLIDNPTDFTATFEVYATQDVNSCQVWMPNFQIQFEYLQGSAAQYASSWQWGTTSFDLSTGCNNYDNQGHSQTDFPGFYWNIDCDNNCGGTKSS
For the molecule B1, the “glycan array binding signal (z-score)” value in [1] was -0.01; in experiment [2], 1.26; in experiment [3], 3.1; in [4], 2.88; in experiment [5], -0.502; with Gal(b1-4)Glc6S, -0.505. The “glycan array binding signal (z-score)” value is -0.507 in experiment [6]; -0.506 in experiment [7]; -0.482 in experiment [8]; -0.502 in experiment [9]; 3.63 with GalNAc(b1-3)Gal; 4.27 in [10]. Besides, the “glycan array binding signal (z-score)” value in experiment [11] was 0.071; in experiment [12] it was -0.505; in the experiment with GlcNAc(b1-3)Gal(b1-4)Glc, 1.26; in the experiment with Kdn(a2-3)Gal(b1-4)GlcNAc, -0.496; in experiment [13] it was -0.505; in the experiment with Man(a1-3)[Man(a1-6)]Man, -0.502. Moreover, the “glycan array binding signal (z-score)” value in experiment [14] is 3.08; in [15], -0.511; with Neu5Ac(a2-6)Gal(b1-4)Glc, -0.507; in experiment [16] it was 3.67; in [17] it was -0.505; in [18], -0.494. Moreover, the “glycan array binding signal (z-score)” value in experiment [19] came to 3.45.

B2: EULS2 M3 (Oryza sativa) (protein)
chain: MVYCRANPNYAMTARNGAVVLAPANPKDEYQHWIKDMRWSTSIKDEEGYPAFALVNKATGQAIKHSLGQSHPVRLVPYNPEVMDESVLWTESRDVGNGFRCIRMVNNIYLNFDAFHGDKYHGGVRDGTDIVLWKLCEGDSLRWKIQPYYILEQKLISEEDLNSAVDHHHHHH
In the case of B2, the “glycan array binding signal (z-score)” value is 0.28 in [20]; -0.599 in the experiment with Kdn(a2-6)Gal(b1-4)GlcNAc; 0.117 in the experiment with Man(b1-4)GlcNAc; -1.29 in the experiment with Neu5Ac(a2-3)Gal; -0.414 in experiment [21]; -0.345 in experiment [22]. The “glycan array binding signal (z-score)” value was -0.286 in experiment [23]; 0.557 in experiment [24]; -0.085 in the experiment with Neu5Ac(a2-3)GalNAc; -0.391 in experiment [25]; -0.8 with Neu5Ac(a2-6)GalNAc; 1.61 in experiment [26]. Also, the “glycan array binding signal (z-score)” value in experiment [27] is -0.424; in experiment [28], 0.145.
